Source: PubChem BioAssay (several laboratories)
CHOP inh: blocks CHOP induction under ER stress | CHO-K1 CHOP-promoter luciferase, tunicamycin-induced, 15-18 h | inhibition, % at 10 µM | actives 3.8% (n = 220,000) | AID 2732;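 active = compounds that reduced the stress-induced luciferase reporter signal by more than about 70% of percent inhibition, limit read from the data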;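 note: 0% = tunicamycin plus vehicle and 100% = wells without tunicamycin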
WT yeast gro inh: growth inhibition of WT yeast, mitochondrial fusion screen; mitochondrial fusion phenotypic screen, WT strain; inhibition, % at 10 µM; actives 2.1% (n = 190,000); AID 1362; in the data active = inhibition above about 58%; tested in S. cerevisiae
Lmaj promast: inhibitors of Leishmania major promastigote growth; actives 9% (n = 200,000); inhibition, % at 10 µM; AID 1063; Leishmania major promastigotes, resazurin fluorescence viability; in the data active = inhibition above about 50%;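 note: promastigotes grown with compound for 44 hours at 28 °C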
RAM network inh: inhibitors of the yeast RAM network | S. cerevisiae dse1pr::URA3 reporter, 5-FOA growth OD615, 2 d; analog-sensitive cbk1-as2 kinase mutant strain | inhibition, % at 50 µM | actives 1.8% (n = 190,000) | AID 868;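 active = inhibition above a set limit, 3 SD over mean compound inhibition, cut at about 8.4% in these data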;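 note: 0% = DMSO-only wells with no growth and 100% = 10 µM 1-NA-PP1 full growth; inhibition rescues growth on 5-FOA so higher OD means more RAM inhibition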
Starred values were filed as active, the others as inactive; x = no result given. Compounds with a hit are over-represented: about 13% of the library has one in this group of screens.

SMILES | CHOP inh | WT yeast gro inh | Lmaj promast | RAM network inh
N#CC1=C(S)N(c2ccccc2)C(c2ccc(-c3ccccc3Cl)o2)NC1=O (stereo unspecified) | -8.3 | -5.4 | -4.4 | 2.0
c1ccc(COc2ccc(OCCN3CCCCC3)cc2)cc1 | -16.8 | 21.6 | 100.3* | -0.4
O=C(CSCc1ccc(Cl)cc1)N/N=C/c1ccco1 | 13.6 | 10.3 | 5.2 | 1.6
COc1cc(CNC2CCCC2)cc(Br)c1OCC(=O)Nc1ccccc1C | 12.0 | 25.9 | 99.5* | 0.3
CC(=O)N1CCC(O)(c2cccc(C(F)(F)F)c2)CC1 | 2.9 | 96.2* | -5.3 | 0.0
CCCOc1ccc(C(=O)NNC(=S)NC(=O)c2ccco2)cc1 | 24.8 | x | x | x
CC(C)CCNC(=O)c1cc(-c2ccco2)nc2ccccc12 | 18.1 | 9.9 | 0.2 | 4.4
COc1ccc(-c2nc(-c3cccs3)c(-c3cccs3)[nH]2)cc1O | 6.1 | -1.9 | 14.4 | 0.3
N#Cc1c(-c2ccc(Br)cc2)cc(-c2cccnc2)nc1N | -18.0 | -10.0 | 3.5 | 1.5
CN1/C(=C\C=N\NC(=O)c2ccccc2Br)C(C)(C)c2ccccc21 | 43.3 | -6.6 | 50.1* | 0.8
O=c1c2ccccc2c(C=Nc2ccc(O)cc2)c(O)n1Cc1ccccc1 | 92.8* | x | x | x
O=C1C2ON(c3ccccc3)C(c3cccnc3)C2C(=O)N1c1ccccc1 (stereo unspecified) | 10.3 | 10.2 | -9.9 | 1.7
O=C(NC1=NCCS1)c1ccccc1OCc1ccccc1Cl | 17.4 | 78.6 | 10.7 | 0.0
Cc1cc(NC(=O)c2cc3ccccc3oc2=O)no1 | 24.0 | 10.7 | -2.4 | 2.7
CCc1ccc(NC(=S)N(Cc2cccc(Br)c2)CC2CCC(C(=O)O)CC2)cc1 (stereo unspecified) | -7.1 | 48.4 | 1.7 | 5.3
Cc1cc(/C=C2\SC(=S)N(Cc3ccco3)C2=O)c(C)n1-c1cccnc1 | 50.3 | -17.4 | 5.0 | 7.6
CCOC(=O)c1ccc(NC(=O)c2n[nH]c(=O)c3ccccc23)cc1 | 13.8 | -4.5 | 3.0 | 3.3
COc1ccc(C(C(=O)NCC2CCCO2)N(C(=O)CNC(=O)c2cccs2)c2ccc(C(C)=O)cc2)cc1OC (stereo unspecified) | -9.6 | 5.6 | -1.8 | 0.4
CCN(CC)CCN1C(=O)c2ccccc2NC1c1ccc(F)cc1 (stereo unspecified) | 2.8 | 11.9 | 6.9 | 1.6
COc1nc(-c2cnccn2)sc1C | 4.0 | 1.4 | -0.7 | 2.5
O=C(CN1CCN(c2ccccn2)CC1)Nc1ccc(Cl)c(C(F)(F)F)c1 | 50.3 | -7.0 | -5.5 | 0.8
COCCn1c(Sc2ccccc2)nc2c1c(=O)[nH]c(=O)n2C | 22.9 | 4.0 | 4.5 | 1.1
CN(Cc1nc(-c2cnccn2)no1)CC1CCN(Cc2ccccc2)CC1 | -10.1 | -3.6 | 91.1* | 1.2
O=C(Nc1ccccc1)/C(=C/c1ccccc1)c1ccccc1 | 29.0 | -0.4 | 97.7* | 4.1
C=CCC(CC=C)(NC(=O)c1cccc(C)c1)c1ccccc1 | 27.2 | 13.8 | 68.4* | 2.3
SMILES | CHOP inh | WT yeast gro inh | Lmaj promast | RAM network inh
Fc1ccccc1NC(=S)N(CCN1CCCCC1)Cc1ccco1 | 12.2 | 4.1 | 7.4 | 0.6
CC(C)C(NC(=O)OCc1ccccc1)C(=O)NCc1ccc(C(=O)O)cc1 (stereo unspecified) | 23.6 | -7.8 | -1.5 | 1.9
C=CCNc1nc(N(c2ccccc2)c2ccccc2)nc(-n2ccnc2)n1 | 51.7 | 16.0 | 54.8* | 0.5
CCOc1ccc(-n2c(SCC(=O)c3c(N)n(C)c(=O)n(C)c3=O)nnc2-c2cccnc2)cc1 | 37.1 | 4.9 | 47.7 | 9.1*
CCOC(=O)N1CCN(CC(O)COCc2ccccc2)CC1 (stereo unspecified) | 14.3 | -7.3 | 66.3* | 0.2
CC(=O)Nc1ccc(NC(=O)C23CC4CC(C2)CC(n2cnc(Br)n2)(C4)C3)cc1 | -0.7 | 0.0 | 0.0 | 2.3
Cc1c(-c2cccc(NC(=O)c3cccs3)c2)nc2ncccn12 | 13.0 | -23.1 | 75.2* | 1.1
C/C(=N/NC(=O)CCCOc1ccc(Cl)cc1Cl)c1ccc(C)o1 | 57.3 | 2.6 | -0.1 | 2.3
C#CCSc1nc(Cc2ccc(Cl)cc2)nc2ccccc12 | 67.6 | -14.6 | 0.3 | 8.6*
COc1ccccc1NC(=O)C(=O)N(c1cccnc1)C(C(=O)NC(C)(C)C)c1ccccc1F (stereo unspecified) | -1.0 | -1.5 | 25.1 | 2.9
CCOC(=O)c1ccccc1NC(=O)c1n[nH]c(=O)c2ccccc12 | 93.2* | 5.0 | -6.2 | 1.0
CNC(=O)C(=O)NCC1OCCCN1S(=O)(=O)c1cccs1 (stereo unspecified) | 35.2 | -10.4 | 34.5 | 0.8
O=C(Cn1cnc2cc([N+](=O)[O-])ccc2c1=O)NC(c1ccccc1)c1ccccc1 | 31.3 | 2.2 | 12.1 | 5.0
Cn1c(=O)c(C(=O)Nc2ccccn2)c(O)c2ccccc21 | 71.9* | 5.0 | 29.1 | 0.9
S=C(NCCc1ccccc1)N/N=C/c1c(Cl)cccc1Cl | 26.4 | 6.0 | -8.2 | 4.1
CCC(CC)NC(=O)Cc1ccc(F)cc1 | 0.2 | -2.0 | -3.4 | 0.2
Cc1cccc(C)c1NC(=S)NC(=O)CCc1ccccc1 | 38.0 | -1.3 | 93.2* | 2.0
CSC(=S)N/N=C(\C)c1ccc(Br)cc1 | 20.7 | 67.7* | -2.9 | 3.3
CCCCNC(=S)N(C)/N=C/c1c(C)[nH]c2ccccc12 | 72.4* | -2.1 | 55.8* | 1.4
COc1ccc(S(=O)(=O)N2CC3CCCN3c3cc(C(F)(F)F)ccc32)cc1 (stereo unspecified) | 51.0 | 74.8* | 2.1 | 3.5
COc1ccc(C(=O)Nc2ccc3c(c2)C(=O)c2ccccc2C3=O)cc1OC | 2.7 | -10.3 | -7.3 | 3.8
Cc1nn(CC(=O)NCc2cccnc2)c(=O)c2ccccc12 | 15.3 | 11.5 | 51.4* | 0.1
COc1ccc(CC2(CO)CCN(Cc3ccc(OC(F)(F)F)cc3)CC2)cc1 | 26.7 | 20.3 | 77.6* | -0.1
O=C(Nc1ccc2[nH]c(=O)[nH]c2c1)c1c(F)c(F)c(F)c(F)c1F | -2.8 | -5.9 | 5.7 | 3.0
O=C(NCCC1=CCCCC1)C(=O)NCc1ccncc1 | 13.2 | -11.4 | -1.6 | 2.2
SMILES | CHOP inh | WT yeast gro inh | Lmaj promast | RAM network inh
CCC(C)c1ccccc1NC(=O)COC(=O)c1ccc(N2CCCC2)c([N+](=O)[O-])c1 (stereo unspecified) | -1.7 | 4.1 | -0.1 | 3.1
COc1ccccc1NC(=O)CN1CCN(CC(=O)Nc2ccc(OCc3ccccc3)cc2)CC1 | 36.0 | 66.5* | 16.8 | 3.1
Cc1nc2cc3nc(C(F)(F)F)[nH]c3cc2[nH]1 | 19.0 | -12.4 | -5.2 | 1.2
CN(C)C(=O)COC(=O)c1ccccc1Nc1ccc(SC(F)F)cc1 | -12.3 | 31.5 | -5.0 | 2.3
COc1cccc(CNc2nc(-c3cccnc3)nc3ccccc23)c1 | 27.5 | 26.6 | 76.1* | 0.5
CCNCc1cc(Cl)c(OCc2ccccc2)c(OCC)c1 | -9.6 | 11.6 | 99.6* | 0.9
COC(=O)c1ccccc1NC(=O)Cn1c(=O)oc2ccc(Cl)cc21 | -19.8 | -1.9 | -1.4 | 3.1
c1ccc(Cn2c(-c3ccccc3)nc3nc4ccccc4nc32)cc1 | 47.5 | 8.4 | 84.0* | 5.3
N#Cc1c(-c2cccs2)cc(-c2cccnc2)nc1N | 19.4 | -0.1 | 52.9* | 2.3
CC(C)CC(NC(=O)C(NC(=O)C(Cc1ccc(OCc2ccccc2)cc1)NC(=O)OC(C)(C)C)C(C)C)C(N)=O (stereo unspecified) | 95.1* | 19.0 | 8.6 | 0.6
COc1cc(NC(=O)c2cccs2)c(C(=O)OCC(=O)NCc2ccccc2)cc1OC | 87.1* | 7.6 | -3.4 | 1.3
Cc1cc(NC(=S)Nc2ccccc2)ccc1Br | -1.9 | -5.2 | 97.2* | 1.0
